# Screening data as filed in PubChem BioAssay.
# SMN2 splice enh: SMN2 splice variant enhancement | HEK293 SMN2-luciferase splicing reporter, luminescence, 30-36 h | 210,000 compounds, 2.8% hits | Potency, µM (titrated, usually from 46.1 µM), inactives show at the top dose activity change, positive = activation, actives largely listed as activators; further: % of control where 0% means no effect; nearly all actives have a fitted effect of over 55% in size
#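 HEK293 cells carry an SMN2 minigene-luciferase reporter in which exon 7 inclusion puts luciferase in frame. Cells were seeded at 2000 cells/well, attached for 10-12 hours, then exposed to compounds for 30-36 hours at 37C before ONE-Glo luminescence.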
# FLuc counter: counter-screen for miR-21 project: firefly luciferase inhibitors or activators; Potency, µM (doses to about 57.5 µM), inactives show at the highest dose activity change, negative = inhibition, most hits filed as inhibitors; purified FLuc, Km substrates, luminescence inhibition; 360,000 compounds, 6.9% hits;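 further: plate controls were vehicle for no effect and reference inhibitor for full effect; nearly all actives have a fitted effect of over 55% in size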
# Target sequence (P08659 whole entry, looked up): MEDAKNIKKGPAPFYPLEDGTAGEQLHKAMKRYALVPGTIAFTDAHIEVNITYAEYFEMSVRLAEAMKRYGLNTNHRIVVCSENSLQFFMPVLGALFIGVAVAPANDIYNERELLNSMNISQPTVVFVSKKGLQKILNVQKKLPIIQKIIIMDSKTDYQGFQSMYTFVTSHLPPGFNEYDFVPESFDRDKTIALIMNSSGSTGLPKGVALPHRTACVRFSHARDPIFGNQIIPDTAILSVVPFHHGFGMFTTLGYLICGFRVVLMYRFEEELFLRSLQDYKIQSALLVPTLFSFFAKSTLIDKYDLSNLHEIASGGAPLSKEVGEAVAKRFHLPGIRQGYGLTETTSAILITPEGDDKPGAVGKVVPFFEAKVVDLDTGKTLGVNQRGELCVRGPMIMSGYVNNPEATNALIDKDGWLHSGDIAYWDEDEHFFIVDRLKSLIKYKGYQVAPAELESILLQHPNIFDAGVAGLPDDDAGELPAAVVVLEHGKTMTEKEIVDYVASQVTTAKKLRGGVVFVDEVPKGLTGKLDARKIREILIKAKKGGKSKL
#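 Purified P. pyralis luciferase, 10 nM final, with Km-level 10 uM D-luciferin and 10 uM ATP in 50 mM Tris acetate pH 7.5, 10 mM Mg acetate, 0.01% Tween-20, 0.05% BSA; 6-point qHTS titration about 60 µM downward; luminescence read.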
# NPC1 prom act: NPC1 promoter activation; Huh7 NPC1 promoter luciferase reporter, 24 h; Potency, µM (top dose mostly 9.22 µM), without a hit: at the highest dose activation, hits mostly activators; 320,000 compounds, 2.4% hits; AID 485313; further: % of control where 0% means no effect; nearly all actives have a fitted effect of over 60% in size
#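 Luminescence read-out of NPC1 promoter-driven luciferase in stably transfected Huh7 cells; compounds delivered in DMSO and left 24 h at 37C, 5% CO2, qHTS titration format.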
# Rab9 promoter act: Rab9 promoter activation. Huh7 Rab9 promoter-luciferase reporter, luminescence, 24 h. Potency, µM (doses to about 9.22 µM), without a hit: at the top dose activation, negative = inhibition, usual class: activators. 320,000 compounds, 2.8% hits; further: % of control where 0% means no effect; nearly all actives have a fitted effect of over 60% in size
#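 Luminescence from Amplite-detected luciferase (10 minutes, ambient) reports Rab9 promoter activation. Before that, stable Rab9-luciferase Huh7 cells (1500/well, reduced-serum OP-MEM I plus 10% FBS) were exposed to compound for 24 hours at 37C.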
# ELG1 genotoxic: inducers of genotoxicity in HEK293T ELG1-luciferase cells | 330,000 compounds, 1.3% hits | AID 504466 | Potency, µM (top dose mostly 46 µM), without a hit: top-dose activity change, positive = activation, hits mostly activators | HEK293T ELG1-luciferase reporter, luminescence, 16 h; further: % of control where 0% means no effect; nearly all actives have a fitted effect of over 60% in size
#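 ELG1-luciferase HEK293T cells, 2,000/well; compound pinned in; 16 hr, 37 °C, 5% CO2; ONE-Glo, 30 min RT; luminescence on CCD imager.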
# Luc counter: counter-screen: inhibitors of Kinase-Glo firefly luciferase; 200,000 compounds, 0.28% hits; Kinase-Glo luciferase, ATP luminescence, 8 min; AID 1379; Potency, µM (doses to about 38.3 µM), inactives show at the top dose activity change, negative = inhibition, most hits filed as inhibitors; Q27757; further: on the % scale 0 is the no-effect control and ±100 the full control effect; nearly all actives have a fitted effect of over 60% in size
#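 Compound is pinned into ATP-containing buffer (10 uM ATP, imidazole pH 7.2, 7 mM MgCl2). Kinase-Glo luciferase reagent is then added. Light output is recorded following an 8-min room-temperature incubation.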
# Numbers without * were called inactive; u = inconclusive; x = not tested or not shown; [ ] = dose if it differs, or a comment. A selection: hits, their analogues and other compounds. The true share with any hit is near 7.3%. The call rests on the fitted dose curve; in most records, active means well fitted curve in the direction sought with a large enough effect; inconclusive means small, poorly fitted or top-dose-only effect, or another doubt; inactive means no such curve, though single readings can be large; an effect the other way counts as inactive or inconclusive. Potency means the concentration at half of the fitted maximal effect.
SMILES,SMN2 splice enh,FLuc counter,NPC1 prom act,Rab9 promoter act,ELG1 genotoxic,Luc counter
CCCc1c(OCCCOc2ccc(OCC(=O)O)cc2)ccc(C(C)=O)c1O,-12.1%,0.7%,7.1%[46.1 µM],-3.4%[46.1 µM],-8.1%,2.1%
Cc1cc(N/N=C\c2ccccc2)nc(-c2ccccc2O)n1,u,6.01µM*,22.4%,22.2%,-1.1%,-2.8%
CC(C)c1nnc(NC(=O)c2cccs2)s1,14.1µM*,13.5µM*,2.82µM*,2.51µM*,4.11µM*,-10.4%
O=C(Nc1ccc(N2CCOCC2)c(Cl)c1)c1ccc([N+](=O)[O-])o1,u,12µM*,26.8%,u,u,-1.6%
CC(=O)Nc1nnc(SCc2ccccc2F)s1,u,-17.9%,27.5%,u,u,-2.8%
Cn1cccc1/C=C1\SC(=Nc2ccc(O)cc2)NC1=O,x,u,22.8%,-6.2%,16.4µM*,x
O=C(O)c1ccccc1Nc1ccc(OC(F)F)cc1,15.7%,21.3µM*,12.1%,16.8%,7.6%,3.3%
O=C(CSc1nn(-c2ccccc2)c(=S)s1)NC(=O)NCc1ccco1,-12.1%,1.5%,-0.9%,-1.6%,-0.7%,-5.0%
NS(=O)(=O)c1ccc(NC(=O)Nc2cccc3ccccc23)cc1,-6.5%[9.22 µM],-9.9%,0.5%,-8.1%,2.9%,-3.5%[7.66 µM]
CC1N(C)c2cc(NC(=O)c3ccco3)c(P(=O)(Nc3ccc([N+](=O)[O-])cc3)N3CCOCC3)cc2C1(C)C (centres undefined),-29.0%,5.5%,1.4%,-26.0%,-13.0%,0.1%
Cc1ccccc1C(=O)N1CCN(c2ccc(N3CCOCC3)nn2)CC1,x,4.2%,0.1%,-1.4%,-1.6%,x
COC(=O)C1=C(C)N(Cc2ccc3c(c2)OCO3)C(=O)C1,-9.6%,1.9%,-4.3%,-1.3%,2.9%,-2.0%
O=C(NNS(=O)(=O)c1ccc(C(=O)NC2CCCC2)cc1)c1ccncc1,-4.1%,6.7%,-1.1%,-0.7%,0.9%,2.9%
COC(=O)c1ccc2c(=O)[nH]c(CCl)nc2c1,-6.9%,-12.4%,-10.7%,-1.0%,-10.2%,-2.7%
O=C(NNC(=O)C1CCN(Cc2cccc(F)c2)CC1)c1cccs1,-2.5%,-0.6%,-3.1%,1.6%,-1.0%,-0.1%
CSc1ccc(/C=N/N2CCN(C)CC2)cc1,17.8µM*,21.3µM*,u,3.16µM*,16.8%,-6.9%
CCOC(=O)C1CCCN(Cc2ccc(OCc3ccccc3)cc2)C1 (centres undefined),x,u,8.0%,3.8%,-4.7%,x
c1csc(-c2nc(CN3CCSCC3)cs2)c1,x,2.39µM*,u,0.398µM*,2.59µM*,x
O=C(/C=C/Nc1ccccc1Oc1ccccc1)c1ccco1,-0.8%,-25.9%,1.6%,-4.3%,0.5%,0.0%
CN(C)/C=C(\C#N)C(=O)N/N=C/c1ccc(Cl)cc1,29.7%,16.9µM*,2.24µM*,u,8.7%,-0.7%
O=C(O)C(C(=O)Oc1ccccc1)C(C(=O)O)C(=O)Oc1ccccc1 (centres undefined),x,-0.3%,-2.6%,-5.9%,-1.7%,x
O=C(CSc1nnc(-c2ccccc2)o1)Nc1ccccc1F,0.794µM*,-12.1%,22.8%,0.0032µM*,u,-0.1%
CCOC(=O)c1[nH]c(C)c(CCC(=O)O)c1C,16.4%,-0.7%,5.2%,1.5%,2.3%,-2.3%
CCOC(=O)CN1C(=O)C(C)(C)Oc2ccc(C(=O)Nc3ccccc3OC)cc21,-2.3%,-2.8%,-0.7%,0.5%,-9.3%,-8.1%
CCOC(=O)CC1COCCN1C(=O)c1ccc2oc(Cc3ccccc3)nc2c1 (centres undefined),x,12µM*,u,3.16µM*,u,x
COc1ccc(Nc2nc(C)c(-c3ccccc3)s2)cc1,u,7.57µM*,u,3.98µM*,u,0.1%
Cc1ccc(S(=O)(=O)/N=C(/Nc2ccc(O)c(C(=O)O)c2)c2ccccc2)cc1,x,-14.4%,-0.6%,-6.3%,0.3%,x
Cc1ccc(-c2nnc(-c3ccncc3)n2-c2ccc(C)cc2)cc1,-8.4%,-17.2%,-5.2%,-2.8%,6.1%,9.1%
Cc1sc2ncn(/N=C/c3ccco3)c(=O)c2c1C,x,10.7µM*,26.6%,u,u,x
